From PubChem
RAM network inh = inhibitors of the yeast RAM network, primary screen, dse1pr::URA3 reporter, 5-FOA selection; AID 868, 2007; inhibition, % at 50 µM; S. cerevisiae dse1pr::URA3 reporter, 5-FOA growth OD615, 2 d; analog-sensitive cbk1-as2 kinase mutant strain; 190,000 tested, 1.8% active;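 active means inhibition above a set limit, 3 SD over mean compound inhibition, cut at about 8.4% in these data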;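 further: inhibition rescues growth on 5-FOA so higher OD means more RAM inhibition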
WT yeast gro inh = growth inhibition of WT strain, primary screen, mitochondrial fusion inhibitor project, WT and mutant strains, chemical genetic | 190,000 tested, 2.1% active | mitochondrial fusion phenotypic screen | inhibition, % at 10 µM; in the data active means inhibition above about 58%; tested in S. cerevisiae
L major viab = Leishmania major promastigote growth inhibition, primary screen | Leishmania major promastigotes, resazurin fluorescence viability | inhibition, % at 10 µM | 200,000 tested, 9% active | AID 1063, 2008; in the data active means inhibition above about 50%;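 further: promastigotes grown with compound for 44 hours at 28 °C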
CHOP inh = inhibitors of CHOP promoter induction, primary screen, cell-based, unfolded protein response, luciferase reporter. 220,000 tested, 3.8% active. inhibition, % at 10 µM. AID 2732, 2010. CHO-K1 CHOP-promoter luciferase, tunicamycin-induced, 15-18 h;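 active means compounds that reduced the stress-induced luciferase reporter signal by more than about 70% of percent inhibition, limit read from the data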
A number is an active result; n = inactive; x = not tested or not shown. Compounds with a hit are over-represented: about 13% of the library has one in this group of screens.

SMILES	RAM network inh	WT yeast gro inh	L major viab	CHOP inh
COc1ccc(OCc2nnc(SCC(N)=O)n2-c2ccccc2OC)cc1	n	n	n	n
CCOc1ccccc1C1C(C(=O)OC)=C(N)OC2=C1C(=O)CCC2 (stereo unspecified)	n	n	n	n
CC(C)OP(=O)(OC(C)C)C(O)c1ccc(N(C)C)cc1 (stereo unspecified)	x	x	x	n
CC1=C(C)CC(C(=O)N2CCN(C/C=C/c3ccccc3)CC2)C(C(=O)O)C1 (stereo unspecified)	n	n	n	n
CCOC(=O)C(=NCCCN(C)C)NNc1ccc(Br)cc1	n	n	66.7	n
Cc1ccc(CNC(=O)CSc2nc3[nH]ncc3c(=O)[nH]2)cc1	n	n	n	n
Cc1ccc(CCN=c2c([N+](=O)[O-])nn(-c3ccccc3)n2O)cc1	n	n	n	n
O=C(c1ccco1)N1CCC(c2ccccc2)C1 (stereo unspecified)	n	n	n	n
COc1ccc(/C=C/C(=O)NC(C)CCc2ccccc2)cc1 (stereo unspecified)	n	n	n	n
NS(=O)(=O)c1ccc(NC(=O)COC(=O)COc2ccc3ccccc3c2)cc1	n	n	n	n
O=CNn1cnc2c(oc3nc(-c4ccccc4)cc(-c4ccco4)c32)c1=O	n	n	n	85
CCOC(=O)C1=C(c2ccccc2)OC(N)=C(C#N)C1C(C)C (stereo unspecified)	n	n	n	n
CS(=O)(=O)N1CCC(C(=O)Nc2cc(C(F)(F)F)ccc2Cl)CC1	n	n	n	n
CC(C)(C)CC(C)(C)NC(=S)NC1CCN(Cc2ccccc2)CC1	n	n	89	71
CCC(=O)N1CCc2cc(Br)cc(S(=O)(=O)NCCN3CCCCC3C)c21 (stereo unspecified)	n	n	92	n
CCOc1ccc(/C=N/NC(=O)c2ccc(Cn3cc(Br)cn3)o2)cc1	n	n	59	n
Nc1nnc(Cc2ccc(Cl)c(Cl)c2)s1	n	n	n	n
OCCN1CCN(C(c2cccs2)c2ccc3cccnc3c2O)CC1 (stereo unspecified)	n	n	53	x
COc1ccc(/C=N/NC(=O)c2ccc(COc3ccccc3Cl)o2)c(OC)c1C	n	n	56	87
CC1CCN(S(=O)(=O)c2ccc(S(=O)(=O)N3CCC4(CC3)OCCO4)cc2)CC1	n	n	n	n
CN(C)S(=O)(=O)c1ccc(C(=O)OCn2nnc3ccccc3c2=O)cc1	n	n	n	n
CCCC(=O)Nc1sc(C(=O)Nc2cccc(N)c2)c(C)c1C(=O)OC	n	n	n	n
O=C(/C=C/c1ccc(N2CCCCC2)c([N+](=O)[O-])c1)c1ccc(O)cc1	8.6	91	100	n
Cc1ccccc1N=C1SC(CC(=O)Nc2ccc3ccccc3c2)C(=O)N1Cc1ccccn1 (stereo unspecified)	n	n	98.2	n
Cc1cccc(C)c1-n1c(C)nn(CC2CC2)c1=O	n	n	n	n
SMILES	RAM network inh	WT yeast gro inh	L major viab	CHOP inh
CCNC(=S)N(Cc1cc2cc(C)cc(C)c2[nH]c1=O)C1CCCC1	n	n	98.9	n
COC(=O)c1ccccc1NC(=S)N(Cc1ccc2c(c1)OCO2)Cc1cc2cc(OC)ccc2[nH]c1=O	8.5	n	55	n
CCOc1ccccc1C(=O)Nc1nnc(SCC(=O)Nc2cc(C)on2)s1	n	n	n	n
COCc1[nH]nc2c1C(c1sccc1C)C(C#N)=C(N)O2 (stereo unspecified)	n	n	72	n
COc1ccc(CNC(=O)c2ccc(C(C)(C)C)cc2)cc1	n	n	n	n
CCC(CC)c1nnc(NC(=O)C2CC(=O)N(c3ccc4c(c3)OCCO4)C2)s1 (stereo unspecified)	n	n	n	n
C=C(C)C1CC=C(C)/C(=N/NC(=O)c2ccc(NC(=O)CC)cc2)C1 (stereo unspecified)	n	n	99	n
C=C(C)CC(Nc1ccc(OC)cc1)c1ccco1 (stereo unspecified)	n	n	n	n
CN(C)c1ccc(C(=O)c2ccc(N(C)C)c3ccccc23)cc1	n	61	n	x
CCCCn1nc2cc(C(=O)NCC34CC5CC(CC(C5)C3)C4)ccc2c1OC	n	n	58.6	n
O=C1N/C(=C/c2ccc(N3CCOCC3)o2)C(=O)N1c1cccc(Cl)c1	n	n	n	n
Cc1ccc(S(=O)(=O)N(CC(=O)Nc2ccccc2-c2ccccc2)c2ccc(C)cc2C)cc1	n	n	n	n
CCOC(=O)c1sc(=S)n(-c2ccccc2)c1N(C(C)=O)C(C)=O	n	n	n	n
O=C(Nc1ccsc1C(=O)NC1CC1)c1ccccc1	n	n	n	n
O=C(c1cc2sccc2n1Cc1ccc(F)cc1)N1CCN(c2nc3ccccc3s2)CC1	n	n	84	n
Cc1ccc2oc(-c3ccc(C)c(NC(=O)Cc4cccs4)c3)nc2c1	n	n	n	n
COc1ccc(C=C(c2nc3ccccc3s2)c2nc3ccccc3s2)cc1O	9.2	n	99	n
CC(C)COc1ccc(CSCCNC(=S)Nc2ccccc2)cc1	9.0	76	72	83
O=C(Cn1cnc([N+](=O)[O-])n1)N/N=C/c1cccc(Cl)c1	n	n	63	n
Cn1c(/C=C/c2ccccc2)nc2ccccc21	n	67	n	n
O=C(CCSc1nc(-c2ccco2)cc(C(F)(F)F)n1)NCc1cccs1	10.2	n	n	n
COc1ccc(Cc2noc(-c3ccc(C)cc3)n2)cc1	n	n	n	87.5
COC(=O)c1ccc(NC(=O)c2cccc(C)c2[N+](=O)[O-])cc1	n	n	n	n
CC/C(O)=C1\C(=O)CCCC1=NCc1nc2ccccc2[nH]1	n	n	n	n
C(=C\c1ccccc1)/CSc1nnc(-c2cccnc2)o1	n	n	n	n
SMILES	RAM network inh	WT yeast gro inh	L major viab	CHOP inh
COc1ccc(Cc2nnc(NC(=O)CSc3ccc(Cl)cc3)s2)cc1OC	n	n	n	n
CC(C)Oc1cccc(NC(=O)c2cnccc2C(F)(F)F)c1	x	x	x	n
Cc1cc(C)nc(NC(=O)c2ccc(C)c([N+](=O)[O-])c2)n1	n	n	n	n
NC(=O)c1cc(-c2ccccc2)sc1NC(=O)CN1CCCCC1	n	n	n	n
CC(=O)Nc1ccc(NC(=O)C/C(C)=N/NC(N)=S)cc1	n	n	n	n
CC(OC(=O)c1ccc(S(=O)(=O)N(C)c2ccccc2)cc1)C(=O)NCCC1=CCCCC1 (stereo unspecified)	8.8	n	n	n
O=C(Oc1ccccc1C(=O)Nc1ccccc1)c1ccc(Br)c([N+](=O)[O-])c1	n	n	n	84.5
Cc1ccc(S(=O)(=O)Nc2ccc3oc(=O)sc3c2)c(C)c1	n	61	n	n
COc1cccc(NC(=S)N(CCc2c(C)[nH]c3ccc(C)cc23)Cc2cccs2)c1	n	n	78	n
COc1cc([N+](=O)[O-])ccc1NC(=S)NC(=O)CC(C)(C)C	n	n	n	n
COc1ccc(N(CC(=O)NCCC2=CCCCC2)S(=O)(=O)c2ccccc2)cc1	x	x	x	n
Cc1[nH]c2ccccc2c1SCc1ccccc1	n	n	n	83
CCOC(=O)C1CCN(CCC(=O)Nc2ccccc2Cl)CC1	n	n	78	n
COc1cccc([C@@H]2Oc3ccc(OC)cc3C(=O)[C@H]2OC(=O)NCc2ccc3c(c2)OCO3)c1	n	n	n	n
COc1ccc(OC)c(N2C(N)=C(C#N)C(c3ccc(OC)c(O)c3)C3=C2CC(C)(C)CC3=O)c1 (stereo unspecified)	x	x	x	n
